The whole screen tested about 52,000 compounds, of which about 4,300 (8.3%) were called active. This excerpt belongs to a sample that is enriched for actives. A number with no mark means an inactive call. Rule as the data show it: active = survival mostly below about 52% (no sharp cut-off); inactive = mostly above about 56%.
Tested on: DeltatarO mutant
Assay: S. aureus survival, RN4220 and DeltatarO strains – OD600, teichoic acid synthesis inhibitors, primary screen (AID 463173)
Details: S. aureus RN4220 wild type/DeltatarO growth, OD600, 18 h, hits give low values, screened at 18.75 µg/mL (by protocol)

| Compound | survival |
| --- | --- |
| Cc1ccc(-c2noc(C3CC(=O)N(c4ccc5c(c4)OCCO5)C3)n2)cc1 (stereo not drawn) | 46% (active) |
| CCOc1ccc(N(CC(=O)Nc2ccccc2CC)S(=O)(=O)c2c(C)noc2C)cc1 | 79% |
| CCOc1ccc(NC(=O)Cc2c[nH]c3ccccc23)cc1 | 80% |
| COc1ccc(NC(=O)c2ccc3c(c2)nnn3C2CCCC2)cc1Cl | 88% |
| CC(C)CCNC(=O)c1cn(C)c2ccc(S(=O)(=O)N3CCCC3)cc2c1=O | 138% |
| Cc1cccc(CN2C(=O)c3ccccc3S(=O)(=O)c3ccc(C(=O)NC4CCCCC4)cc32)c1 | 79% |
| CCOC(=O)CCc1c(C)nc2c(-c3ccccc3)c(C)[nH]n2c1=O | 87% |
| COc1ccc(-c2nc3sc(CCNS(=O)(=O)c4ccccc4)c(C)n3n2)cc1 | 64% |
| COc1ccc(C2=C(Nc3ccc(C)cc3C)c3ccccc3C2=O)cc1 | 71% |
| Cc1cc(C)cc(NC(=O)c2oc3ccc4c(c3c2C)C(=O)CC(C)(C)O4)c1 | 89% |
| COc1ccc(Nc2ncc3c(n2)CCN(Cc2ccccc2C)C3)c(OC)c1 | 91% |
| CCc1ccc(CNC(=O)Cn2nc(C)n3c(cc4cc(C)ccc43)c2=O)cc1 | 83% |
| Cc1cc(OCC(=O)N(Cc2ccc(N(C)C)cc2)C2CCS(=O)(=O)C2)cc(C)c1Cl (stereo not drawn) | 97% |
| COc1ccc(-c2nc(C(=O)Nc3ccc(C(C)=O)cc3)nn2-c2cccc(Cl)c2)cc1 | 46% (active) |
| O=C(COCc1cc(-c2ccc3c(c2)OCO3)on1)NCc1ccccc1Cl | 70% |
| COc1ccc(-c2nc3ccccc3o2)cc1NC(=O)c1cc(Br)ccc1OC | 40% (active) |
| COc1ccc(CCNC(=O)c2cc3c(=O)n(C)c4ccccc4c3s2)cc1OC | 65% |
| Cc1ccccc1OCC(=O)Nc1ccc(S(=O)(=O)Nc2ncccn2)cc1 | 133% |
| CC(=O)Nc1nonc1-c1nnc(SCc2ccccc2)n1C | 44% |
| CCCS(=O)(=O)c1c(Nc2ccccc2C)sc(C(=O)c2ccccc2)c1N | 28% (active) |
| COc1ccccc1NC(=O)Cn1nnc(C(=O)Nc2ccccc2Br)c1N | 89% |
| Cc1oc2ccc(O)c(CN(C)Cc3ccccc3)c2c1C(=O)Nc1cccc(Cl)c1C | 11% (active) |
| N#CCNS(=O)(=O)c1ccccc1 | 97% |
| Cc1ccc(NC(=O)CSc2nc(-c3cccs3)cc(C(F)(F)F)n2)cc1C | 155% |

| Compound | survival |
| --- | --- |
| O=C(CCCCn1c(=O)c2ccccc2n(CC(=O)Nc2ccc(F)cc2F)c1=O)NCc1ccccc1Cl | 100% |
| Cc1ccc(OC(=O)CSc2nnc(-c3ccco3)n2-c2ccccc2)cc1 | 52% |
| O=C(O)c1cccc2cc[nH]c12 | 101% |
| N#C/C(=C\c1ccc(-c2ccc(C(=O)O)cc2)o1)C(=O)Nc1ccccc1C(=O)O | 60% |
| COc1ccc(-c2cc3ccc(O)c(CN4CCC(C)CC4)c3oc2=O)cc1 | 71% |
| CCCN1CCN(C(=O)Cn2ncc3c4ccccc4n(Cc4cccc(Cl)c4)c3c2=O)CC1 | 72% |
| Cc1c(C)n(Cc2ccccc2)c2ccc(C(=O)N3CCN(c4ccccc4)CC3)cc12 | 99% |
| COC(=O)c1ccccc1NC(=O)C1CCCN(c2ncnc3onc(C)c23)C1 (stereo not drawn) | 80% |
| Cc1ccc2nc(-c3ccc(NC(=O)COc4ccccc4C(C)(C)C)cc3)sc2c1 | 114% |
| O=C(NCc1cccc(F)c1)c1ccc2nc(CCc3ccccc3)oc2c1 | 79% |
| Cc1ccc(NC(=O)CCS(=O)(=O)c2ccc3c(c2)oc(=O)n3C)c(Br)c1 | 80% |
| O=C(CSc1oc(-c2cccs2)nc1S(=O)(=O)c1ccccc1)Nc1ccc(F)cc1 | 55% |
| Cc1ccc(CNc2nc(-c3ccco3)nn2C(=O)c2ccccc2[N+](=O)[O-])cc1 | 111% |
| COc1ccc(N(C)C(=O)Cn2cc(S(=O)(=O)N3CCN(c4ccccc4F)CC3)c3ccccc3c2=O)c(OC)c1 | 97% |
| Cc1c(NC(=O)C(C)(C)Oc2ccc(Cl)cc2)cccc1-c1nc2ncccc2o1 | 19% (active) |
| Cc1cccc(CNC(=O)c2ccc3c(c2)N(C)CCS3)c1 | 65% |
| COCCCNC(=O)c1ccc(Cn2c(=O)c3ccccc3n(Cc3ccc(Cl)cc3)c2=O)cc1 | 89% |
| O=C(NCCc1ccccc1)c1ccc(Cn2c(SCc3ccc(F)cc3)nc3cccnc32)cc1 | 95% |
| O=C(CSc1c2c(nc3ccc(Cl)cc13)CCCC2)NCc1ccccc1Cl | 119% |
| CCOc1ccc(NC(=O)CSc2nnc(-c3ccncc3)n2-c2ccccc2)cc1 | 122% |
| COc1ccc(OC)c(NC(=O)Cn2cc(C(=O)c3cccs3)c3ccccc32)c1 | 50% |
| Cc1ccc(S(=O)(=O)C(CNC(=O)Cc2ccc(Cl)cc2)c2cccs2)cc1 (stereo not drawn) | 85% |
| Cc1ccc2[nH]c(=O)c(CN(Cc3nnnn3CCc3ccccc3)C3CCCC3)cc2c1 | 91% |
| Cc1ccc(C(=O)Nc2nc3n(n2)C(c2ccccc2)C=C(c2ccccc2)N3)cc1 (stereo not drawn) | 57% |

| Compound | survival |
| --- | --- |
| Cc1csc2nc(-c3cccc(NS(C)(=O)=O)c3)cn12 | 88% |
| COc1ccc(C)cc1S(=O)(=O)Nc1cccc(-c2ccc(N3CCC(C)CC3)nn2)c1 | -2% (active) |
| CCn1c(=NC(=O)c2ccc3c(c2)OCCO3)sc2c(C)ccc(OC)c21 | 120% |
| COc1ccc(S(=O)(=O)n2nc(C)c(S(=O)(=O)N3CCCCCC3)c2C)cc1OC | 6% (active) |
| Cc1cc(Nc2ccc(Cl)cc2)n2cnnc2n1 | 65% |
| Cc1ccc(-c2cc(C(F)F)n3ncc(C(=O)Nc4cn(C)nc4C)c3n2)cc1 | 89% |
| Cc1ccc(CNC(=O)CN2C(=O)COc3ccc(S(=O)(=O)Nc4ccccc4)cc32)cc1 | -4% (active) |
| COc1ccc(CNC(=O)Cc2c(C)c3cc4c(C)coc4c(C)c3oc2=O)cc1OC | 67% |
| Nc1nonc1-c1nc2ccccc2n1Cc1cccc(Cl)c1 | 80% |
| CCOc1ccc(CCNC(=O)c2cc3sc(CC)cc3n2C)cc1OCC | 55% |
| Cc1ccccc1Nc1c(-c2ccncc2)nc2ccc(Cl)cn12 | 118% |
| CCCn1c(=O)c2sccc2n2c(CCCC(=O)NC3CCC(C)CC3)nnc12 (stereo not drawn) | 100% |
| COc1ccc(NC(=O)c2oc3ccccc3c2NC(=O)c2cc3ccccc3o2)cc1 | 89% |
| CCCNC(=O)CN1C(=O)COc2ccc(S(=O)(=O)N3CCCC3)cc21 | 86% |
| CCCc1nc2ccccc2n1CC(O)COc1ccc(C(=O)OC)cc1 (stereo not drawn) | 64% |
| COC(=O)c1ccc(NC(=O)C(C)N2Cc3ccccc3C2=O)cc1 (stereo not drawn) | 66% |
| CCCCC(=O)Nc1ccc2nc(SCC(=O)N3CCOCC3)sc2c1 | 87% |
| Cc1ccc(C)c(Cn2c(=O)n(-c3ccc(F)cc3)c(=O)c3sc4ccccc4c32)c1 | 95% |
| COc1ccc(-n2nc(C(=O)NCCc3cccc(C)c3)c3c4ccccc4n(C)c3c2=O)cc1Cl | 89% |
| COc1cccc(NC(=O)CN2C(=O)c3cccnc3Oc3ccc(Cl)cc32)c1 | 80% |
| COc1cccc(NC(=O)CCN2C(=O)c3ccccc3Sc3ncccc32)c1 | 102% |
| CCOc1ccc(NC(=O)CN(c2ccc(Cl)cc2C)S(=O)(=O)c2ccccc2)cc1 | 45% (active) |
| CC(C)CCNC(=O)CCCn1c(=O)c2cccn2c2ccccc21 | 68% |
| Cc1ccc(NC(=O)c2cc(-c3cccs3)on2)cc1C | 45% (active) |

| Compound | survival |
| --- | --- |
| CSc1ccc(C(=O)Nc2ccc(-c3nc4ccccc4s3)c(O)c2)cc1 | 32% (active) |
| Cc1cccc(C(=O)N2CCc3cc(CNC(=O)CSc4ccccc4)ccc32)c1 | 77% |
| COc1ccc(OC)c(NC(=O)COCc2cc(-c3ccco3)on2)c1 | 49% |
| O=C(Nc1nc2nc(-c3ccccc3)cc(=O)n2[nH]1)c1ccc(Cl)cc1 | 65% |
| O=C(CSc1nccn1Cc1ccccc1)NCc1ccccc1Cl | 92% |
| CCOc1ccc(NC(=O)c2cc(S(=O)(=O)NC3CCCC3)ccc2F)cc1 | 86% |
| Cc1cc(=O)n(Cc2ccccc2)c2c1c(C)nn2C | 20% (active) |
| COc1cccc(COC(=O)c2ccc(-c3nnn(Cc4ccccc4)n3)cc2)c1 | 126% |
| CC1Cc2ccccc2N1C(=O)CSc1nnc(-c2ccccc2)o1 (stereo not drawn) | 69% |
| COC(=O)CSc1nc2sc3c(c2c(=O)n1-c1ccccc1C)CC(C)(C)OC3 | 73% |
| O=C(N/N=C/c1ccc(-c2ccc(Cl)c(C(=O)O)c2)o1)c1ccncc1 | 68% |
| CCOC(=O)c1cccc(Nc2cc(-c3ccccc3)ncn2)c1 | 15% (active) |
| CS(=O)(=O)NCc1ccc2c(c1)OCO2 | 92% |
| CCc1cccc(NC(=O)Nc2ccc3c(c2)N(C)C(=O)c2ccccc2S3)c1 | 26% (active) |
| Cc1cc(C)c(NC(=O)CCn2c(=O)c3cccn3c3ccccc32)c(C)c1 | 49% |
| Cc1ccccc1OCCCn1c(CCNC(=O)C2CCCCC2)nc2ccccc21 | 61% |
| CCc1cc2c(cc3c(=O)n(CC(=O)N4CCC(C)CC4)nc(CC)n32)s1 | 41% (active) |
| Cc1cc(C)c(NS(=O)(=O)c2ccc(-c3coc(C)n3)cc2)c(C)c1 | 94% |
| Cc1ccn2c(Nc3ccccc3C)c(-c3ccccn3)nc2c1 | 11% (active) |
| CCc1nc(C)cn1S(=O)(=O)c1ccc(Cl)c(Cl)c1OC | 71% |
| COc1ccc(CCNc2nc(-c3ccccc3OC)cc(C(F)(F)F)n2)cc1OC | -8% (active) |
